Tau fluor counter – counter-screen for tau fibril formation inhibitors | AID 1463 | 280,000 tested, 0.93% active | tau K18 P301L Alexa594 fluorescence, heparin fibrillization | Potency, µM (top dose mostly 57.7 µM), inactives show top-dose activity change, negative = decrease; also: potency is read from the fitted curve at half-maximal effect; nearly all actives have a fitted effect of over 55% in size
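Human K18 P301L tau (15 uM unlabeled plus 0.24 uM Alexa 594-labeled, final) in 100 mM sodium acetate pH 7 was mixed with compound and 20 uM heparin and incubated 6 hr at 37 C.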
Tau fibril FP – blocks human tau fibril formation measured by polarization | K18 P301L tau heparin fibrillization, Alexa594 FP, 6 h | Potency, µM (titrated, usually from 57.7 µM), for the others: at the highest dose activity, negative = inhibition, usual class: inhibitors | 280,000 tested, 0.39% active | AID 1468; also: potency is read from the fitted curve at half-maximal effect; nearly all actives have a fitted effect of over 55% in size
Target sequence (P10636 561-689 P618L limits assumed): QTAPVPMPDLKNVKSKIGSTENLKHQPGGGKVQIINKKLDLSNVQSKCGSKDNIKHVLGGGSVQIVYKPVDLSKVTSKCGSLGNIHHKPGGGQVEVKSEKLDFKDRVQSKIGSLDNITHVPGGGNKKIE
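Read-out: fluorescence polarization of Alexa 594-labeled tau (0.24 uM), 555 nm excitation, 632 nm emission. Mixtures held 15 uM unlabeled K18 P301L, compound and 20 uM heparin, pH 7 acetate buffer, incubated 6 hr at 37 C.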
Coupling enz – counter-screen for Giardia aldolase inhibitors: coupling enzyme system; activity change, negative = inhibition, % at 58.2 µM, hits read low; AID 2472; coupling enzyme system counterscreen, AmpLite Red fluorescence; 290,000 tested, 0.67% active; in the data active = activity change below about -30%
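Compounds tested against the coupling enzymes alone at 57.5 uM final; readout was AmpLite Red fluorescence (525/598 nm) after 20 min at RT.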
Tau ThT inhib – blocks human tau fibril formation measured by thioflavin T. 270,000 tested, 2.1% active. recombinant tau K18 P301L (four-repeat tau fragment), heparin-induced fibrillization, ThT fluorescence. P10636. Potency, µM (doses to about 57.4 µM), for inactives: top-dose activity, negative = inhibition, hits mostly inhibitors. AID 1460; also: potency is read from the fitted curve at half-maximal effect; nearly all actives have a fitted effect of over 55% in size
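Tau K18 P301L fragment (15 uM unlabeled plus 0.24 uM Alexa 594-labeled) in 100 mM sodium acetate pH 7 with compound, fibrillization induced by 20 uM heparin for 6 hr at 37 C. Thioflavin T (30 uM) added, fluorescence read after 1 hr (ex 450, em 510 nm).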
Numbers without * were called inactive; ! = a repeat was not active; [ ] = dose if it differs, or a comment. Hits are enriched below; roughly 2.7% of the tested compounds scored in any of these assays. Unless noted, calls follow the shape of the dose curve; as a rule, active = well fitted curve in the direction sought with a large enough effect; inconclusive = small, poorly fitted or top-dose-only effect, or another doubt; inactive = no such curve, though single readings can be large; an effect the other way counts as inactive or inconclusive. % is scaled to controls: 0 for no effect and ±100 for the full control effect.

For Oc1ccc(NCc2ccccc2OCc2ccccc2)cc1 the results were Tau fluor counter 10µM*[quencher], Tau fibril FP 12.6µM*!, Coupling enz -48.4* and Tau ThT inhib 14.1µM*.
`CCN(CC)c1cc(C)c2cc(NC(=O)/C=C/c3ccc(C)cc3)ccc2n1` gave Tau fluor counter 15.8µM*[quencher], Tau fibril FP 2.0% and Tau ThT inhib inconclusive.
Cc1ccc(Cc2cnc(NC(=O)C3Cc4ccc(C)cc4C(=O)O3)s2)cc1 (configuration not stated) was read as Tau fluor counter -15.1%, Tau fibril FP -10.9% and Tau ThT inhib -7.0%.
CC(=O)Nc1ccc(N=Nc2ccc(O)cc2)cc1 was read as Tau fluor counter -24.9%, Tau fibril FP 4.4%, Coupling enz -0.5 and Tau ThT inhib 7.94µM*.
For CCC(=O)N(Cc1ccc(S(N)(=O)=O)cc1)C1CC(=O)N(c2ccccc2)C1=O (configuration not stated) the results were Tau fluor counter 0.0%, Tau fibril FP 8.1%, Coupling enz 4.8 and Tau ThT inhib 1.5%.
`COc1cc(CNCc2ccco2)ccc1OCc1ccccc1` gave Tau fluor counter -10.2%, Tau fibril FP -3.3%, Coupling enz 0.7 and Tau ThT inhib -5.7%.
COc1ccc(Nc2ccc3cc(S(=O)(=O)N4CCCC4)ccc3n2)cc1Cl was read as Tau fluor counter 2.82µM*[quencher], Tau fibril FP 6.6% and Tau ThT inhib inconclusive.
CCOc1cc(N2CCOCC2)c(OCC)cc1NS(=O)(=O)c1ccc(Cl)s1 was read as Tau fluor counter inconclusive, Tau fibril FP -11.3%, Coupling enz -44.8* and Tau ThT inhib inconclusive.
CCn1c(C(=O)N2CCC(C(=O)N3CCN(c4cc(C)ccc4C)CC3)CC2)cc2sccc21 was read as Tau fluor counter -12.4%, Tau fibril FP 2.3% and Tau ThT inhib inconclusive.
For CCOC(=O)C(=O)c1c(C)cc2ccccn12 the results were Tau fluor counter -7.9%, Tau fibril FP -3.2%, Coupling enz -13.4 and Tau ThT inhib -13.5%.
For Cc1[nH]c2ccccc2c1/C=N/NC(=O)C1CC1(c1ccccc1)c1ccccc1 (configuration not stated) the results were Tau fluor counter 5.01µM*[quencher], Tau fibril FP -5.2%, Coupling enz -3.7 and Tau ThT inhib inconclusive.
`Cc1ccccc1-n1cc(-c2ccccc2)nc1SCC(=O)Nc1ccc(F)cc1` gave Tau fluor counter inconclusive, Tau fibril FP -12.8% and Tau ThT inhib -10.5%.
COc1ccc(Nc2ncnc3sc(-c4ccccc4)cc23)cc1OC was read as Tau fluor counter 14.1µM*[quencher], Tau fibril FP inconclusive, Coupling enz 2.6 and Tau ThT inhib inconclusive.
For CCN(CC)S(=O)(=O)c1ccc2[nH]cc(C(=O)NCCN3CCCCCC3)c(=O)c2c1 the results were Tau fluor counter -11.6%, Tau fibril FP 0.4%, Coupling enz -3.1 and Tau ThT inhib -4.7%.
C/C=C\C1=C(CO)C(=O)[C@@H]2OC2C1=O (some centres not stated) was read as Tau fluor counter inconclusive, Tau fibril FP inconclusive, Coupling enz -20.5 and Tau ThT inhib 3.55µM*.
For N#Cc1nc(-c2cccc3ccccc23)oc1NCC1CCCO1 (configuration not stated) the results were Tau fluor counter 15.8µM*[quencher], Tau fibril FP inconclusive, Coupling enz -16.0 and Tau ThT inhib inconclusive.
Screening COc1ccc(N/C=C2\CCOC2=O)cc1 returned Tau fluor counter 0.3%, Tau fibril FP 0.7%, Coupling enz -1.5 and Tau ThT inhib -21.9%.
CCOC(=O)c1nnc(-c2ccccc2)nc1Sc1c(Cl)cccc1Cl was read as Tau fluor counter inconclusive, Tau fibril FP -6.3%, Coupling enz -4.5 and Tau ThT inhib 11.2µM*.
For CCCCS(=O)(=O)Nc1ccc(C)cn1 the results were Tau fluor counter -16.0%, Tau fibril FP -16.7%, Coupling enz -50.8* and Tau ThT inhib inconclusive.
`CC(=O)C1=C(C)NC(SCC(=O)c2ccccc2)=C(C#N)C1c1ccco1` (configuration not stated) gave Tau fluor counter inconclusive, Tau fibril FP -2.3%, Coupling enz -7.1 and Tau ThT inhib 22.4µM*.
C/C(=N\Nc1nc(-c2ccccc2O)nc2ccccc12)c1ccccc1 was read as Tau fluor counter inconclusive, Tau fibril FP -2.7%, Coupling enz 1.1 and Tau ThT inhib -8.2%.
`COc1ccc(C(=O)Nc2ccc3nc(N4CCC(C)CC4)cc(C)c3c2)cc1` gave Tau fluor counter 5.01µM*[quencher], Tau fibril FP -7.1% and Tau ThT inhib inconclusive.
`CCOc1ccc(OCC)c(NC(=O)Cn2ncc3c4ccccc4n(Cc4ccccc4)c3c2=O)c1` gave Tau fluor counter -14.2%, Tau fibril FP 1.7% and Tau ThT inhib 1.9%.
For O=C(NN=C1c2ccccc2-c2ccccc21)c1ccccc1Br the results were Tau fluor counter 3.5%, Tau fibril FP -1.2%, Coupling enz -10.8 and Tau ThT inhib 7.1%.
`CC1COC(=O)O1` (configuration not stated) gave Coupling enz -0.5.
O=C1NC(=O)C(Cc2ccc(OCCN3COc4ccccc4C3=O)cc2)S1 (configuration not stated) was read as Coupling enz 1.9.
`Nc1ccccc1C(=O)NNc1c2ccccc2nc2ccccc12` gave Tau fluor counter 12.6µM*[quencher], Tau fibril FP 3.0%, Coupling enz -1.7 and Tau ThT inhib 5.62µM*.
`COCC1CCN(C(=O)c2cc(COc3ccccc3SC)on2)C1` (configuration not stated) gave Coupling enz 0.3.
For COC(=O)C1=C(C(=O)OC)[C@@H]2Nc3ccccc3[C@@]23C[C@@H](C(=O)OC)N(S(=O)(=O)c2cccs2)C3=N1 the results were Tau fluor counter -6.9%[11.6 µM], Tau fibril FP -0.5%[11.6 µM], Coupling enz 0.6 and Tau ThT inhib 2.1%[11.5 µM].
Cc1nn(C(C)C(=O)NC2CCC(C)CC2)c(=O)c2cc3sccc3n12 (configuration not stated) was read as Tau fluor counter -11.7%, Tau fibril FP -0.3% and Tau ThT inhib -7.7%.
O=C(O)c1ccccc1Nc1cccc(OCc2ccc3ccccc3n2)c1 was read as Tau fluor counter 8.91µM*[quencher], Tau fibril FP -2.1%, Coupling enz -8.3 and Tau ThT inhib 14.1µM*.
Screening Clc1ccc(-c2ccc(/C=N/Nc3nncc(-c4ccccc4)n3)o2)cc1 returned Tau fluor counter -27.1%, Tau fibril FP -2.7%, Coupling enz -4.1 and Tau ThT inhib 2.24µM*.
For CCCN(CCC)CCCNC(=O)C1CCN(S(=O)(=O)CC)CC1 the results were Tau fluor counter -4.6%, Tau fibril FP -5.3% and Tau ThT inhib 7.9%.
For O=C(NCCn1cc(SCc2ccc(F)cc2)c2ccccc21)c1c(F)cccc1F the results were Tau fluor counter inconclusive, Tau fibril FP -1.6%, Coupling enz -38.8* and Tau ThT inhib inconclusive.

Compound activity (PubChem BioAssay)
